High-throughput results from PubChem.
The list is not random: actives were taken first. Their share in the collection is about 1.1%.
KCNH2 WT inh: blocks the wildtype human KCNH2 potassium channel; 0.37% of 340,000 active; activity change, % at 1.84 µM; U2OS, BacMam KCNH2, thallium flux FluxOr; active compounds read low;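 active means maximum activity change below -70%; inconclusive means maximum activity change between -70% and -50%; inactive means maximum activity change above -50%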; further: on the % scale 0 is the no-effect control and ±100 the full control effect
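U2OS cells transduced with wild-type KCNH2 virus are loaded with FluxOr dye for 45 min, and thallium flux is measured in kinetic reads before and after stimulation buffer. Rate constants are normalized to DMSO controls.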
CXXC DNA block: inhibitors of human MLL CXXC domain-DNA interaction | MLL-CXXC / FITC-HOXA9 DNA fluorescence polarization | Q03164 | AID 2662 | Potency, µM (doses to about 115 µM), inactives show top-dose activity change, negative = inhibition, actives largely listed as inhibitors | 0.037% of 290,000 active; active means well fitted inhibition curve with a large enough effect in the polarisation, with a control signal flat, not every such curve was filed as active; inconclusive means small, poorly fitted or top-dose-only effect, or effect the other way, or a change in a side signal; inactive means no such curve, though single readings can be large or run the other way; the % refers to the polarisation; further: potency means the concentration at half of the fitted maximal effect
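Steps: dispense CXXC domain solution (7 uM) → pin compounds or unlabeled HOX-A9 DNA control → 5 min ambient → add FLSN-HOX-A9 solution (50 nM) → spin → 30 min ambient → fluorescence polarization. Tris pH 7.5/NaCl/DTT/BSA buffer.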
Menin-MLL TR inh: inhibitors of human menin-MLL interaction, mutant MLL peptide. O00255. AID 1768. 0.23% of 270,000 active. Potency, µM (highest dose often 61.6 µM), for the others: at the top dose FP activity change, negative = inhibition, usual class: inhibitors. Menin + Texas Red MLL mutant peptide, fluorescence polarization; active means well fitted inhibition curve with a large enough effect in the polarisation, with a control signal flat, not every such curve was filed as active; inconclusive means small, poorly fitted or top-dose-only effect, or effect the other way, or a change in a side signal; inactive means no such curve, though single readings can be large or run the other way; the % refers to the polarisation; further: potency means the concentration at half of the fitted maximal effect; % of control where 0% means no effect
Target sequence (O00255 whole entry, looked up): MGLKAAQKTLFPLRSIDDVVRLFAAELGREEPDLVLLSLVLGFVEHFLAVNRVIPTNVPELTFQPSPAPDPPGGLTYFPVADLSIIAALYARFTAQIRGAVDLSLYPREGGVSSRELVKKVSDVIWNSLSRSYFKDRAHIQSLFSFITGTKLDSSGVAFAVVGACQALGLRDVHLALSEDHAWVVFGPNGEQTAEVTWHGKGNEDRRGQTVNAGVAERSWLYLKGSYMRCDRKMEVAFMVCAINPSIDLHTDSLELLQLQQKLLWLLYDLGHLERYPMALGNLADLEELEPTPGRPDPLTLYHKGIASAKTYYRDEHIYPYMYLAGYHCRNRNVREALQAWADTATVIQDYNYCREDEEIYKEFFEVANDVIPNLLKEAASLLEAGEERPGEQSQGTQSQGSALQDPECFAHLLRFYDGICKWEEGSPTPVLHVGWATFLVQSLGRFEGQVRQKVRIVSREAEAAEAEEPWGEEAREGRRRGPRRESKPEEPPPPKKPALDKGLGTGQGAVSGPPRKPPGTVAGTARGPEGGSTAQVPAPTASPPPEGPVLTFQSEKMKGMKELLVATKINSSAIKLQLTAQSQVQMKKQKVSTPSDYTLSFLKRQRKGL
KCNH2 3.1 block: KCNH2 3.1 (human) potassium channel inhibition | activity change, % (tested at about 1.8 µM) | U2OS KCNH2 3.1, thallium flux FluxOr; active compounds read low | 0.95% of 340,000 active;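 active means maximum activity change below -70%; inconclusive means maximum activity change from -70% to -50%; inactive means maximum activity change above -50%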;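 further: thallium influx rate constant from kinetic fluorescence after stimulation buffer; on the % scale 0 is the no-effect control and ±100 the full control effect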
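U2OS cells transduced with KCNH2 3.1 mutant virus (1.77 x 10^8 /mL, 4 h), plated overnight at 37 C, loaded 45 min with FluxOr dye plus Red40 quencher. Thallium flux rate constant from kinetic reads after stimulation buffer, normalised to controls.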
Menin MLL FP FL: menin-MLL binding inhibition, fluorescein peptide; Fluorescence polarization, fluorescein-MLL peptide displacement from menin; FP activity change, % at 61.4 µM; 290,000 tested, under 10 active; active means well fitted curve in the direction sought with a large enough effect in the polarisation, not every such curve was filed as active; inconclusive means small, poorly fitted or top-dose-only effect, or effect the other way, or a change in a side signal; inactive means no such curve, though single readings can be large or run the other way; the % refers to the polarisation; further: % of control where 0% means no effect
Numbers without * were called inactive; [ ] = remark or other dose.

Results for OCCC1CN(Cc2ccccc2O)CCN1CCc1ccccc1 (stereo not drawn) ?
KCNH2 WT inh: -1; CXXC DNA block: -4%; Menin-MLL TR inh: -17%; KCNH2 3.1 block: 6; Menin MLL FP FL: 0

Results for O=C(CSc1nnc(-c2cccnc2)n1-c1ccccc1)Nc1ccc2c(c1)OCO2 ?
KCNH2 WT inh: 21; CXXC DNA block: -3%; Menin-MLL TR inh: 12%; KCNH2 3.1 block: -8; Menin MLL FP FL: 5

How did Cc1cc(C)n(-c2ccc([N+](=O)[O-])cc2)n1 do in these assays?
KCNH2 WT inh: 5; CXXC DNA block: -1%; Menin-MLL TR inh: 5%; KCNH2 3.1 block: -107*; Menin MLL FP FL: 0

How did Cc1ccccc1CN1CCC(CNC(=O)C2CCCN(c3ncnc4c3nc3n4CCCCC3)C2)CC1 (stereo not drawn) do in these assays?
KCNH2 WT inh: -2; CXXC DNA block: 47%; KCNH2 3.1 block: -1

How did Cc1ccc(C(=O)Nc2nc(C)c(C(=O)N(C)C)s2)o1 do in these assays?
KCNH2 WT inh: -12; CXXC DNA block: 6%; Menin-MLL TR inh: -19%; KCNH2 3.1 block: -14; Menin MLL FP FL: -3

How did O=C(NC(=S)Nc1cc([N+](=O)[O-])ccc1Cl)c1ccccc1 do in these assays?
KCNH2 WT inh: -168*; CXXC DNA block: 0%; Menin-MLL TR inh: 20%; KCNH2 3.1 block: -154*; Menin MLL FP FL: 0

What do the screens show for `CCN(Cc1ccccc1)C(=O)CSc1ccccc1C(=O)O`?
KCNH2 WT inh: -233*; CXXC DNA block: 2%; Menin-MLL TR inh: 1%; KCNH2 3.1 block: -176*; Menin MLL FP FL: 1

What do the screens show for `CCCNC(=O)CNC(=O)c1ccc(C#N)cc1`?
KCNH2 WT inh: -2; KCNH2 3.1 block: 4

How did COc1cccc(NC(=O)CSc2nnc(-c3ccoc3C)n2-c2ccccc2)c1 do in these assays?
KCNH2 WT inh: -41; CXXC DNA block: 17%; Menin-MLL TR inh: 3%; KCNH2 3.1 block: -16; Menin MLL FP FL: 6

Results for CC12CCC3c4ccc(OCc5ccccc5)cc4CCC3C1CC(O)C2O (stereo not drawn) ?
Menin-MLL TR inh: 27%; Menin MLL FP FL: 0

What do the screens show for `O=C(c1cc(-c2cccc(O)c2)on1)N1CCCC1`?
KCNH2 WT inh: -228*; CXXC DNA block: -1%; Menin-MLL TR inh: 15%; KCNH2 3.1 block: -188*; Menin MLL FP FL: -7

What do the screens show for `Cc1ccc(C(=O)c2c3ccc(C(F)(F)F)cc3[n+]([O-])n2CCCC(N)=O)cc1`?
KCNH2 WT inh: 11; KCNH2 3.1 block: -79*

How did O=C1CCC=C1[C@@H](O)CCc1ccccc1 do in these assays?
Menin-MLL TR inh: -1%[11.7 µM]; Menin MLL FP FL: -9[11.7 µM]

Results for CCNS(=O)(=O)c1ccc(CCC(=O)NCCC2=CCCCC2)cc1 ?
KCNH2 WT inh: -243*; CXXC DNA block: 4%; Menin-MLL TR inh: -10%; KCNH2 3.1 block: -45; Menin MLL FP FL: 1

How did Cc1ccc(OCCN2CCN(c3nc(NCc4ccco4)c4ccccc4n3)CC2)cc1 do in these assays?
KCNH2 WT inh: -131*; CXXC DNA block: 8%; Menin-MLL TR inh: -17%; KCNH2 3.1 block: -104*; Menin MLL FP FL: -5

How did O=C(NC1CCCCC1)c1cc(S(=O)(=O)N2CCCC2)ccc1Cl do in these assays?
KCNH2 WT inh: -2; CXXC DNA block: 4%; Menin-MLL TR inh: -13%; KCNH2 3.1 block: -7; Menin MLL FP FL: 3

How did Clc1ccc2c(c1)C(N1CCNCC1)Cc1ccccc1S2 (stereo not drawn) do in these assays?
KCNH2 WT inh: 12; CXXC DNA block: 29%; Menin-MLL TR inh: -1%; KCNH2 3.1 block: -14; Menin MLL FP FL: 3

Results for COc1cc2c(cc1OC)[C@@H](NC(=O)Cc1ccc(F)cc1)[C@H](OCc1ccccc1)C2 ?
KCNH2 WT inh: -16; KCNH2 3.1 block: -131*

What do the screens show for `COCCn1c(Cc2ccccc2)nnc1SCC(=O)Nc1oc(C)c2c(C)n[nH]c(=O)c12`?
KCNH2 WT inh: -8; KCNH2 3.1 block: 5

What do the screens show for `CC(C)C[C@H](NC(=O)CNC(=O)[C@H](CCC(N)=O)NC(=O)[C@H](CC(C)C)NC(=O)[C@H](CC(C)C)NC(=O)[C@H](CCCNC(=N)N)NC(=O)[C@H](CCC(N)=O)NC(=O)[C@H](CC(C)C)NC(=O)[C@H](CCCNC(=N)N)NC(=O)[C@H](C)NC(=O)CNC(=O)[C@H](CCC(=O)O)NC(=O)[C@H](CCCNC(=N)N)NC(=O)[C@H](CC(C)C)NC(=O)[C@H](CCCNC(=N)N)NC(=O)[C@H](CO)NC(=O)[C@H](CC(C)C)NC(=O)[C@H](CCC(=O)O)NC(=O)[C@H](CO)NC(=O)[C@@H](NC(=O)[C@H](Cc1ccccc1)NC(=O)[C@@H](NC(=O)CNC(=O)[C@H](CC(=O)O)NC(=O)[C@H](CO)NC(=O)[C@@H](N)Cc1cnc[nH]1)[C@@H](C)O)[C@@H](C)O)C(=O)N[C@H](C(N)=O)C(C)C`?
Menin-MLL TR inh: 4%; Menin MLL FP FL: 1

How did CCC(=O)Nc1cc2nn(-c3ccc(OC)cc3)nc2cc1C do in these assays?
KCNH2 WT inh: -2; CXXC DNA block: -7%; Menin-MLL TR inh: 3%; KCNH2 3.1 block: 6; Menin MLL FP FL: 5

Results for CCCCNc1c(-c2ccc(OC)c(SC(C)CC)c2)nc2cc(C)ccn12 (stereo not drawn) ?
KCNH2 WT inh: 3; KCNH2 3.1 block: -82*

What do the screens show for `COc1ccc(CCN(C)c2ncnc3sccc23)cc1OC`?
KCNH2 WT inh: -84*; CXXC DNA block: 5%; Menin-MLL TR inh: -1%; KCNH2 3.1 block: 4; Menin MLL FP FL: 2

How did COc1cccc(CNC(=O)Cn2c(=O)c3cccn3c3ccccc32)c1 do in these assays?
KCNH2 WT inh: 11; CXXC DNA block: 10%; KCNH2 3.1 block: 1

What do the screens show for `CCOc1ccc(CN(C)CC(=O)c2c(N)n(Cc3ccccc3)c(=O)n(CC)c2=O)cc1OC`?
KCNH2 WT inh: -117*; CXXC DNA block: 4%; Menin-MLL TR inh: -29%; KCNH2 3.1 block: -101*; Menin MLL FP FL: -1

What do the screens show for `CCOC(=O)N1CCN(Cc2nc(N)nc(Nc3ccc(OCC)cc3)n2)CC1`?
KCNH2 WT inh: 0; CXXC DNA block: 0%; Menin-MLL TR inh: 1%; KCNH2 3.1 block: -86*; Menin MLL FP FL: 4

How did CCCCCCSc1ccc(-c2nc3ccc(C)cn3c2NCc2ccccc2)cc1OC do in these assays?
KCNH2 WT inh: -20; KCNH2 3.1 block: -91*

What do the screens show for `CCN(CC)C(=O)C1=C(C)N(Cc2ccccc2)C(=O)C(CC(=O)NCc2ccco2)C1` (stereo not drawn)?
KCNH2 WT inh: 1; KCNH2 3.1 block: -3

What do the screens show for `CCNc1nc(NCC)nc(N(C#N)CCOc2ccccc2)n1`?
KCNH2 WT inh: -5; CXXC DNA block: -5%; Menin-MLL TR inh: -12%; KCNH2 3.1 block: 17; Menin MLL FP FL: -6

Results for COc1ccc(CNC(=O)COC(=O)c2cc(C)oc2C)cc1 ?
KCNH2 WT inh: 1; KCNH2 3.1 block: 3

Results for O=C(CC1SC(=NCCc2ccccc2)N(/N=C/c2cccs2)C1=O)Nc1ccc(Cl)cc1 (stereo not drawn) ?
KCNH2 WT inh: 0; CXXC DNA block: 19%; Menin-MLL TR inh: 40µM*; KCNH2 3.1 block: -5; Menin MLL FP FL: 4

How did O=C(CN1CCN(S(=O)(=O)c2ccc(Br)cc2)CC1)Nc1ccc(F)cc1F do in these assays?
KCNH2 WT inh: 8; CXXC DNA block: 4%; Menin-MLL TR inh: -11%; KCNH2 3.1 block: -92*; Menin MLL FP FL: 2

How did O=C(c1ccc([N+](=O)[O-])cc1)N(Cc1ccc(Br)cc1)N1C(=O)CCCC1=O do in these assays?
KCNH2 WT inh: -84*; CXXC DNA block: -1%; Menin-MLL TR inh: -1%; KCNH2 3.1 block: inconclusive; Menin MLL FP FL: -1
